Assay results from PubChem BioAssay AID1159580 (chemical genetic matrix, 2015).
Hit rate of the full screen: of about 5,500 compounds, about 2,000 (36%) were called active. Roughly 18% stayed inconclusive and do not appear here. Rule as the data show it: active = normalized growth mostly below about 0.91 (no sharp cut-off); inconclusive = no clear call, values can overlap the other calls; inactive = mostly above about 0.92. This is one part of the list.

Test: chemical genetic growth profiling, strain panel (AID 1159580);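 also: tested at 20 µM; growth read once vehicle control cultures reached saturation at 30 °C; 1 = growth at the plate median or of vehicle wells; lower values mean less growth of the strain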
Conditions: S. cerevisiae deletion strains, growth OD
[1] = locus YAL013W, strain DEP1, active compounds read low
[2] = locus YAL040C, strain CLN3, active compounds read low
[3] = locus YCL061C, strain MRC1 (second series), active compounds read low
[4] = locus YDR150W, strain NUM1, active compounds read low
[5] = locus YER002W, strain NOP16, active compounds read low
[6] = locus YNL175C, strain NOP13, active compounds read low
[7] = locus YNL197C, strain WHI3, active compounds read low
[8] = locus YNL224C, strain SQS1, active compounds read low
[9] = locus YNL322C, strain KRE1, active compounds read low
[10] = locus YOR083W, strain WHI5 (second series), active compounds read low
[11] = locus YPL241C, strain CIN2, active compounds read low
[12] = locus YPL055C, strain LGE1, active compounds read low

Measured: normalized growth

Nc1nc(SCc2ccc([N+](=O)[O-])cc2)c2ncn([C@@H]3O[C@H](CO)[C@H](O)C3O)c2n1 (some centres undefined)
inactive: [1] 1.01 | [2] 1.02 | [3] 1 | [4] 0.994 | [5] 1 | locus YGR229C, strain SMI1, active compounds read low 1.04 | locus YJR075W, strain HOC1, active compounds read low 0.995 | locus YNL153C, strain GIM3, active compounds read low 0.989 | [6] 0.996 | [7] 1 | [8] 1 | [9] 1.02 | [10] 0.998 | [11] 1

CC(C)NC(C)Cc1ccc(I)cc1 (centres undefined)
inactive: [1] 0.999 | [2] 1.01 | [3] 1.01 | [4] 1.01 | locus YDR363W, strain ESC2, active compounds read low 0.995 | [5] 1 | [6] 1.01 | [7] 1.01 | [8] 1 | [9] 1 | [10] 0.998 | [12] 0.991 | [11] 1.02

COC(=O)CC1C(C)(C)C(=O)C2CC3(O)C4=CC(=O)OC(c5ccoc5)C4(C)CCC3C1(C)C2=O (centres undefined)
inactive: locus YBR021W, strain FUR4, active compounds read low 1 | locus YBR229C, strain ROT2, active compounds read low 1 | locus YCL029C, strain bik1, active compounds read low 0.983 | locus YDL035C, strain GPR1, active compounds read low 1.01 | locus YDL074C, strain BRE1, active compounds read low 1 | locus YDL101C, strain DUN1, active compounds read low 1 | locus YDL185W, strain tfp1, active compounds read low 0.981 | locus YDL192W, strain arf1, active compounds read low 0.99 | locus YDR101C, strain arx1, active compounds read low 0.997 | locus YDR162C, strain NBP2, active compounds read low 1.02 | locus YDR318W, strain mcm21, active compounds read low 0.977 | locus YDR388W, active compounds read low 0.982 | locus YDR502C, strain sam2, active compounds read low 0.992 | locus YER110C, active compounds read low 0.983 | locus YER155C, strain BEM2, active compounds read low 1 | locus YER167W, strain BCK2, active compounds read low 1.01 | locus YGL078C, strain dbp3, active compounds read low 0.982 | locus YGL086W, strain mad1, active compounds read low 0.993 | locus YGL248W, strain PDE1, active compounds read low 1 | locus YGR135W, strain pre9, active compounds read low 0.985 | locus YGR252W, strain gcn5, active compounds read low 0.906 | locus YHR030C, strain SLT2, active compounds read low 1.01 | locus YHR079C, strain IRE1 (second series), active compounds read low 0.977 | locus YHR094C, strain hxt1, active compounds read low 0.985 | locus YHR129C, strain ARP1, active compounds read low 1 | locus YHR200W, strain rpn10, active compounds read low 0.986 | locus YIL066C, strain RNR3, active compounds read low 1.01 | locus YIL073C, strain SPO22, active compounds read low 1.03 | locus YIL125W, strain kgd1, active compounds read low 0.984 | locus YIR030C, strain dcg1, active compounds read low 0.989 | locus YJL095W, strain BCK1, active compounds read low 1.02 | locus YJL134W, strain LCB3, active compounds read low 1 | locus YJL168C, strain set2, active compounds read low 0.982 | locus YJL187C, strain SWE1 (second series), active compounds read low 1 | locus YJR043C, strain POL32, active compounds read low 0.997 | locus YKL009W, strain mrt4, active compounds read low 0.989 | locus YKL068W, active compounds read low 0.993 | locus YKL085W, strain MDH1 (second series), active compounds read low 0.991 | locus YKL085W, strain MDH1, active compounds read low 0.991 | locus YKR001C, strain vps1, active compounds read low 0.97 | locus YLR039C, strain RIC1, active compounds read low 1.05 | locus YLR058C, strain SHM2, active compounds read low 1 | locus YLR102C, strain apc9, active compounds read low 0.988 | locus YLR262C, strain YPT6, active compounds read low 1.13 | locus YLR268W, strain sec22, active compounds read low 0.977 | locus YLR342W, strain FKS1 (second series), active compounds read low 0.992 | locus YLR371W, strain rom2, active compounds read low 0.986 | locus YLR418C, strain cdc73, active compounds read low 0.966 | locus YML016C, strain PPZ1, active compounds read low 1 | locus YML032C, strain rad52, active compounds read low 0.982 | locus YML124C, strain tub3, active compounds read low 0.988 | locus YMR078C, strain ctf18, active compounds read low 0.991 | locus YMR223W, strain ubp8, active compounds read low 0.992 | locus YMR307W, strain GAS1, active compounds read low 0.985 | locus YNL067W, strain RPL9B, active compounds read low 1.01 | locus YNL128W, strain TEP1, active compounds read low 1.01 | locus YNL233W, strain BNI4, active compounds read low 1.01 | locus YNL250W, strain rad50, active compounds read low 0.986 | locus YNL271C, strain bni1, active compounds read low 0.979 | locus YNL298W, strain CLA4, active compounds read low 0.982 | locus YNL307C, strain MCK1, active compounds read low 0.986 | locus YNR052C, strain pop2, active compounds read low 0.978 | locus YOL012C, strain htz1 1.11 | locus YOL147C, strain pex11, active compounds read low 0.983 | locus YOR061W, strain CKA2, active compounds read low 1.01 | locus YOR069W, strain VPS5, active compounds read low 1 | locus YOR136W, strain idh2, active compounds read low 0.978 | locus YOR144C, strain elg1, active compounds read low 0.985 | locus YOR184W, strain ser1, active compounds read low 0.992 | locus YOR316C, strain cot1, active compounds read low 0.991 | [12] 0.994 | [11] 1 | locus YPR119W, strain clb2, active compounds read low 0.999 | locus YPR141C, strain kar3, active compounds read low 0.99 | locus YPR163C, strain tif3, active compounds read low 0.982 | locus YPR167C, strain met16, active compounds read low 0.985 | strain wtn01, active compounds read low 0.99
